The text below walks through data of ChEMBL document CHEMBL3988442, “University of Dundee, Small-Polar-MMV Screening Library” (2021).

The campaign covered roughly 48,000 compounds. About 13,000 (27%) showed an effect of 50% or more. This is one part of the list.

For the assay, the system named is Wolbachia pipientis. Briefly: Anti-Wolbachia Cell-Based Screen. The conditions noted are these: 5 µM. It counts as functional. Also noted: scale not given: in the data most compounds retested in dose-response had high values.
Regarding `COCCN1CCC(Cc2cncc(-c3ccc(C(=O)O)cc3)n2)C1` (configuration not stated), the “Percent Effect” value is recorded as -8.312%. With `CC(C)(C)CC(=O)N1CC[C@H]2NC(=O)N(Cc3ccccc3)C(=O)[C@H]21` the figure was -1.242%; with `Cc1ccoc1-c1nnc(CN2CCCC(Cn3cncn3)C2)o1` (configuration not stated), -5.411%; with `Cc1cc(C)n(-c2ccc(N3CCC(O)CC3)nc2)n1`, -17.54%.

`COc1ccc(OCc2cc(C(=O)N3C[C@@H](C)O[C@@H](C)C3)n[nH]2)c(Cl)c1`: the “Percent Effect” value is -0.1203%.

As to `CCOC(=O)N1CCN(C(=O)c2ccc3ccn(C)c3c2)CC1`, the “Percent Effect” value is 0.8286%. As for `CCSc1ccc(C(=O)N2CCCCC2C(=O)N2CCCC2)cn1` (configuration not stated), the figure is 151.8%; as for `Cc1noc(C)c1CNC[C@@]1(COc2cccnc2)C[C@@H](O)[C@@H](O)C1.Cl.Cl`, -8.065%; as for `CN(Cc1ccsc1)C(=O)Nc1ccc(S(C)(=O)=O)nc1`, -1.265%. Take `Cc1ccc(C(=O)N2CCOC(c3nc(C(C)(C)C)n[nH]3)C2)c(=O)[nH]1` (configuration not stated): the “Percent Effect” value is given as -10.02%. As for `CCCN1CCC(Cc2nn3c(C(C)C)nnc3s2)CC1`, the figure is -24.84%; as for `O=C(O)C1c2nc[nH]c2CCN1Cc1ccccc1-c1ccccc1` (configuration not stated), -6.694%; as for `Cc1ncc(CNC(=O)Cc2ccsc2)c(C2CCCN2C)n1` (configuration not stated), 124.7%. In the case of `Cn1ccnc1C1CCN(S(=O)(=O)c2ccc3[nH]c(=O)[nH]c3c2)CC1`, the “Percent Effect” value is -2.986%. `Cc1cc(C(=O)N(C)C(C)CC(C)C)on1` (configuration not stated): the “Percent Effect” value came to -13.06%. As for `Cc1ccc(CNC(=O)c2c[nH]nc2NC(=O)C2COCCO2)cc1` (configuration not stated), the figure is -26.91%; as for `CCOC[C@@H]1CC[C@H]2[C@H](CCN2S(=O)(=O)Cc2ccccc2)O1`, -7.135%.

On to `CC(C)(C)OC(=O)NCC1CCN(C(=O)c2ccc(F)cc2F)C1` (configuration not stated), for which the “Percent Effect” value was determined as 18.58%.

For `FC(F)(F)Cc1noc(CN2CCCC2c2noc(C3CC3)n2)n1` (configuration not stated), the “Percent Effect” value is 0.1706%. As to `CCn1cc(S(=O)(=O)NCC(c2ccccc2)N2CCOCC2)c(C)n1` (configuration not stated), the “Percent Effect” value amounted to 72.63%.

Consider `O=C1CCC(C(=O)NCCOc2cccc(Cl)c2Cl)CN1` (configuration not stated), for which the “Percent Effect” value is recorded as -0.2416%. As for `CC(C)[C@H](NS(C)(=O)=O)C(=O)NCc1cc(-c2ccco2)n[nH]1`, the figure is 84.23%; as for `CC(C)Cc1noc(CN2CCCC(Cn3cncn3)C2)n1` (configuration not stated), 3.537%.

On to `O=c1cc(N2CCc3ccccc3C2)cnn1CCC1CCOC1` (configuration not stated), for which the “Percent Effect” value is listed as 5.025%. As for `O=C(c1cscn1)N1C[C@H](OCc2cccnc2)[C@H]2COC[C@H]21`, the figure is 102.7%; as for `COc1ccc(CN2CCO[C@H]3CN(C(C)=O)CC[C@H]3C2=O)cc1`, -1.641%; as for `COCC(=O)Nc1cc(Br)cnc1OCC(F)(F)F`, -8.259%.

On to `O=C(C1=CCCC1)N1CC[C@]2(C[C@H](OCc3cccnc3)CO2)C1.O=C(O)C(F)(F)F`, for which the “Percent Effect” value was -2.821%. With `CCNC(=O)C1CCN(c2cc(CC)nc3ccnn23)C1` (configuration not stated) the figure was -6.245%; with `FC(F)(F)Oc1ccc(CN2CCCC(n3cncn3)C2)cc1` (configuration not stated), 13.2%; with `O=C(N1CCCC1)N1Cc2nccn2CC(COc2cccnc2)C1.O=C(O)C(F)(F)F` (configuration not stated), 96.45%. For the compound `Cn1ccc(C(=O)N2CCCC(n3cncn3)C2)cc1=O` (configuration not stated), the “Percent Effect” value was 3.949%. As for `Cn1nc(COc2cncnc2)c2c1CCN(Cc1ccco1)C2.O=C(O)C(F)(F)F`, the figure is 2.599%. As for `COc1cccc(COCC(=O)N2CCCC(n3ccnc3C)C2)c1` (configuration not stated), the figure is -4.06%; as for `CCN(Cc1ccc2c(c1)OCO2)C(=O)CCc1c(C)nc(C)[nH]c1=O`, -8.876%; as for `Cc1cccc(CN2CC3(CCN(Cc4ccoc4)CC3)OCC2=O)n1.O=C(O)C(F)(F)F.O=C(O)C(F)(F)F`, 122.8%. With `CN(Cc1cc(F)ccc1F)CC(C)(CO)CO` the figure was 17.08%.

Turning to `Cn1cc(CNC[C@H]2Cn3ccnc3CO2)c2ccccc21`, the “Percent Effect” value was -9.127%. With `Cc1ccccc1CNC(=O)N1C[C@H]2C[C@H](C(=O)N(C)C)[C@@H](C1)O2` the figure was -3.016%; with `c1ccc2oc(C3CCN(Cc4ncon4)CC3)nc2c1`, -12.07%; with `CC(C)c1cc(C(=O)N[C@H]2CN(C3CCOCC3)C[C@@H]2C2CC2)no1`, -8.943%. Turning to `O=C(NCc1nc(C2CC2)no1)N1CCOC(c2ccccc2)C1` (configuration not stated), the “Percent Effect” value is -16.91%. As for `Cc1nn(C)c(N(C)C)c1CNCc1cccnc1N(C)C`, the figure is 64.69%; as for `Cc1ccc(NC2CCN(C(=O)CCc3c(C)noc3C)CC2)nn1`, 116%.

Regarding `N#Cc1c(F)cccc1NCCCOCC1CCOCC1`, the “Percent Effect” value was -8.528%. As for `O=C(NCCNc1ncccn1)Nc1cc(C(F)(F)F)c[nH]c1=O`, the figure is -3.235%; as for `O=C(COc1cc(Cl)cc(Cl)c1)NCc1nncn1C1CC1`, 2.768%. As for `Cc1cc(C)n(C2CCN(S(=O)(=O)N3CCC(C)CC3)CC2)n1`, the figure is 84.26%. `CCCc1nc(C(=O)NCCN2CCC(c3ccccc3C)C2)cs1` (configuration not stated): the “Percent Effect” value turned out to be -11.15%.

As for `Cc1ccn2ncc(C(=O)N3CCCC(c4noc(C)n4)C3)c2n1` (configuration not stated), the “Percent Effect” value was 1.825%. As for `Cn1cnc(-c2nc(C(=O)NC3CC3)c3ccccn23)c1`, the figure is -8.322%; as for `COCCN(C)C(=O)Nc1ccc2c(ccn2CC(=O)N(C)C)c1`, 5.654%. Regarding `Cc1nc(CN2CCc3nc(N4CCCC4)nc(NC(C)C)c3C2)cs1`, the “Percent Effect” value worked out at -7.957%. As for `O=C(Cn1cccn1)NCC1(c2ccccc2)CC1`, the figure is 8.498%. As for `CCc1ncc(C(=O)NCCN2CCNC2=O)cn1`, the figure is 99.04%.

In the case of `O=C(NS(=O)(=O)c1cnn(-c2ccccc2F)c1)c1ccoc1`, the “Percent Effect” value is 8.506%. As for `Cc1ccoc1C(=O)N1CC[C@@]2(C[C@H](NS(C)(=O)=O)CCO2)C1`, the figure is -10.72%; as for `O=C(c1ccoc1)N1CCC(O)(C(F)(F)F)CC1`, 69.76%. Regarding `CNc1cc2c(nn1)CCN(C(=O)c1ccc3c(c1)OCO3)C2`, the “Percent Effect” value came to 105.8%. With `COC[C@@]12CCC[C@@H]1CN(C(=O)Cc1ccco1)C2` the figure was -55.3%. As for `CC(C)CN(C)S(=O)(=O)c1ccc(Cl)cc1C#N`, the figure is -10.78%.

For `O=C(O)c1c(Cl)ncn1-c1cccc2ccccc12`, the “Percent Effect” value came to 101.1%. As for `O=C1CC(N(C(=O)c2csc(-c3ccccc3)n2)C2CC2)C(=O)N1` (configuration not stated), the figure is -6.994%; as for `Cc1cnc(NC(=O)c2cccc(CN(C)Cc3snnc3C)c2)s1`, -4.019%. With `N[C@H]1CN(C(=O)c2ccc3[nH]c(CO)nc3c2)C[C@@H]1c1ccccc1` the figure was 103.3%; with `O=C(O)C(F)(F)F.O=S(=O)(NC1CCC12CCN(CC1CC1)CC2)c1ccccc1` (configuration not stated), 2.266%. As to `CC1COCCN1Cc1nc(-c2ccc(Br)s2)no1` (configuration not stated), the “Percent Effect” value was determined as 104.9%. For `COc1cccc(C(=O)N2CCOCC2CN(C)C)c1OC.O=CO` (configuration not stated), the “Percent Effect” value was 3.966%. With `COc1cccc(CNC(=O)CN2CCCCC2Cn2cccn2)c1` (configuration not stated) the figure was 0.3805%; with `CCc1nc(C2CCCN2c2ncc(C(N)=O)cc2Cl)no1` (configuration not stated), -14.14%; with `C[C@@H](NC(=O)c1cccnc1)c1onc(-c2ccccc2)c1C(=O)O`, -0.5339%. As for `O=C(c1ccoc1)N1CCC2(CC1)COC(COCc1ccccn1)C2` (configuration not stated), the figure is 4.399%. As for `Cc1ccc(-c2cccc(CC3(C(=O)O)CCOCC3)c2)c(C)c1`, the “Percent Effect” value was 93.34%.

With `CCc1cc(N2CCC(N[C@@H]3CS(=O)(=O)C[C@H]3O)CC2)nc(N(C)C)n1`, the “Percent Effect” value was -8.378%. As for `COc1cccc(Nc2nc(N3CCCC3)nc3c2CNCC3)c1.Cl`, the figure is 154.5%. As for `CN1CCN(c2cnn(Cc3ccc(S(C)(=O)=O)cc3)c(=O)c2)CC1`, the figure is 4.016%. As for `CS(=O)(=O)NCCNC(=O)c1ccc(OCc2ccccc2)nc1`, the “Percent Effect” value is listed as 7.359%. Take `COc1ccc(NC(=O)CCn2nc(-c3cccs3)oc2=O)cc1OC`: the “Percent Effect” value stood at 106%. As for `Cc1cnn(CC2CCCCN2C(=O)c2ccc3c(c2)COC3)c1` (configuration not stated), the figure is 117.5%; as for `O=C(O)C(F)(F)F.O=C(c1ccc[nH]1)N1CC[C@@H](OCC2CC2)[C@@H]1Cc1cccnc1`, 9.663%; as for `COc1cc(OC)cc(-n2ccnc2-c2cc3n(n2)CCNC3)c1`, -3.796%.

As for `CN(C)CC(=O)N1CCCC2(CCC(=O)N(CCc3c[nH]cn3)C2)C1` (configuration not stated), the “Percent Effect” value is recorded as 10.28%. As for `Brc1cnc(NCCCOCC2CCOC2)nc1` (configuration not stated), the figure is -7.311%. With `CCCSc1ncccc1C(=O)NCc1ccc(N(C)C)cc1` the figure was 112.3%; with `Cc1ccccc1CNC(=O)c1ccccc1-n1cnc(CN)c1`, 128.9%. With `CN(C)S(=O)(=O)N1C[C@H]2CCC[C@@]2(COCc2ccccn2)C1.O=C(O)C(F)(F)F` the figure was 5.963%. Turning to `Cc1cc(-c2cc(N)c(=O)n(CC(=O)NC3CCCC3)n2)c(C)o1`, the “Percent Effect” value was found to be 122.3%. As for `Cc1nc(C)c(CNC(=O)NC2CC(C)(C)OC2(C)C)s1` (configuration not stated), the figure is -7.711%.

For the compound `Cc1ccc(CN2CCc3[nH]nc(C(=O)N(C)C)c3C2)o1.O=C(O)C(F)(F)F`, the “Percent Effect” value is 3.694%. With `O=C(NCCc1c[nH]cn1)c1ccc2c(c1)C(=O)N(C1CC1)C2=O` the figure was 25.9%; with `N#Cc1ccc(N2CCCN(C(=O)CC3CCCO3)CC2)cc1` (configuration not stated), 5.693%; with `COCCn1ccnc1C1CCCN(c2ncnc3c(C)csc23)C1` (configuration not stated), -8.002%.
